About 79,000 compounds went through this panel and 15% of them were active in at least one assay; those are over-represented in the sample as a whole. Unmarked numbers belong to inactive results. Calls of active or inactive are those of the source. No stated cut-off is given here; in the data, active means growth inhibition above about 70%; inactive means the rest.
assay: NCI Yeast Anticancer Drug Screen. Data for the sgs1 strain (AID 173);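 further: 0% = growth of vehicle-only control cultures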; details: S. cerevisiae sgs1 mutant, at 1.2 µM, active compounds read high
Method in brief: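 Relative growth inhibition, referenced to vehicle, was determined in a yeast strain with a defined alteration affecting DNA damage repair or cell cycle control after compound exposure.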

Row | SMILES | growth inhibition
1 | O=CC=C(c1ccccc1)c1ccccc1 | -3%
2 | FC(F)(F)c1nc2nc(Cl)c(Cl)nc2n1CCCN1CCOCC1 | 4%
3 | N#CSc1ccc(S(N)(=O)=O)cc1 | -68%
4 | O=C(NC(Nc1ccc(F)c(Cl)c1)(C(F)(F)F)C(F)(F)F)C(C(F)(F)F)C(F)(F)F | 8%
5 | O=C(/C=C\c1ccc(Cl)cc1Cl)c1cccs1 | 0%
6 | O=C(NCCCCNCCCNC(=O)c1cc(-c2ccccc2)nc2ccccc12)c1cc(-c2ccccc2)nc2ccccc12 | 0%
7 | NC(=NCc1ccccc1)N/N=C\c1ccnc2ccccc12 | -1%
8 | COc1cc(C2C3=C(COC3=O)Oc3cc4c(cc32)OCO4)ccc1O (stereo not drawn) | -4%
9 | C#CCCCc1ccccc1 | -48%
10 | CCc1ccc(NS(=O)(=O)c2ccccc2)c([N+](=O)[O-])c1 | 2%
11 | COc1ccc(C2c3cc4c(cc3OC(C)(O)C2C)OCO4)c(OC)c1 (stereo not drawn) | 2%
12 | COC(=O)c1ccc(CCC2=CC(=O)C(Br)=CC2=O)cc1 | 8%
13 | NNC(=O)CCc1ccc2ccc3ccccc3c2c1 | 6%
14 | Cn1c2ccccc2c(=O)c2cc(NC(=O)CCCCC(=O)Nc3ccc4c(c3)c(=O)c3ccccc3n4C)ccc21 | -5%
15 | CC(CC(C)(C)[N+](C)(C)C)[N+](C)(C)C (stereo not drawn) | 2%
16 | CC1CCN(CCC(=O)c2ccc(Cl)cc2)CC1 | 5%
17 | CCCCCCCCCCCCCCC(C(=O)[O-])[n+]1ccccc1 (stereo not drawn) | 0%

Row | SMILES | growth inhibition
18 | CNC1C(OC2C(OC3C(O)C(O)C(N=C(N)N)C(O)C3N=C(N)N)OC(C)C2(O)CO)OC(CO)C(O)C1O (stereo not drawn) | -1%
19 | O=C(O)c1ccccc1-c1ccccc1C(=O)Nc1ccc2c(c1)Cc1ccccc1-2 | 1%
20 | O=[N+]([O-])c1cccc2nc3ccccc3c(NCCCN3CCOCC3)c12 | 91% (active)
21 | C=CC(C)(O)CCC1C(=C)C(O)CC2C(C)(C)CCCC12C (stereo not drawn) | 11%
22 | CN1c2ccc(Cl)cc2C(=O)NC1c1ccc([N+](=O)[O-])s1 (stereo not drawn) | -4%
23 | [O-][n+]1c2ccc(O)cc2nc2ccc(Br)cc21 | 4%
24 | O=C1c2ccccc2-c2nc3ccccc3nc21 | -48%
25 | CCCCN1C(=O)N(c2ccc(OCC)cc2)C2N(CCCC)C1C(C)(C)C2(C)C (stereo not drawn) | -2%
26 | COc1cc2c(cc1[N+](=O)[O-])C(=O)C(Br)(Br)CCC2 | 38%
27 | O=C1OC(CCl)CN1/N=C/c1ccc([N+](=O)[O-])o1 (stereo not drawn) | -6%
28 | CN(C)CCOc1ccc2c(c1)C/C(=C/c1ncc([N+](=O)[O-])n1C)C2=O | 29%
29 | CCCCCCCCCCCCCCCCCCN(C)CC(COP(=O)([O-])OCC[N+](C)(C)C)OC (stereo not drawn) | -15%
30 | CC(C)c1ccccc1NC(=O)/C(Cl)=C(\Cl)C(=O)O | 2%
31 | O=[N+]([O-])C(=C(Sc1ccccc1)Sc1ccccc1)C(Cl)=C(Cl)Cl | 13%
32 | C(=C\c1ccccc1)/COc1ccccc1C(N1CCOCC1)n1nc2ccccc2n1 (stereo not drawn) | 23%
33 | O=C1C(Nc2ccccc2)=C(Oc2ccccc2)C(=O)c2ccccc21 | -7%
34 | CCN(CC)CCN1C(=O)c2cccc3cc(OC)cc(c23)C1=O | -4%

same assay, conditions: S. cerevisiae sgs1 mutant, at 3.7 µM, active compounds read high

Row | SMILES | growth inhibition
35 | O=CC=C(c1ccccc1)c1ccccc1 | 4%
36 | FC(F)(F)c1nc2nc(Cl)c(Cl)nc2n1CCCN1CCOCC1 | 9%
37 | N#CSc1ccc(S(N)(=O)=O)cc1 | -67%
38 | O=C(NC(Nc1ccc(F)c(Cl)c1)(C(F)(F)F)C(F)(F)F)C(C(F)(F)F)C(F)(F)F | 14%
39 | O=C(/C=C\c1ccc(Cl)cc1Cl)c1cccs1 | 1%
40 | O=C(NCCCCNCCCNC(=O)c1cc(-c2ccccc2)nc2ccccc12)c1cc(-c2ccccc2)nc2ccccc12 | 0%
41 | NC(=NCc1ccccc1)N/N=C\c1ccnc2ccccc12 | 0%
42 | COc1cc(C2C3=C(COC3=O)Oc3cc4c(cc32)OCO4)ccc1O (stereo not drawn) | -6%
43 | C#CCCCc1ccccc1 | -61%
44 | CCc1ccc(NS(=O)(=O)c2ccccc2)c([N+](=O)[O-])c1 | 5%
45 | COc1ccc(C2c3cc4c(cc3OC(C)(O)C2C)OCO4)c(OC)c1 (stereo not drawn) | 2%
46 | COC(=O)c1ccc(CCC2=CC(=O)C(Br)=CC2=O)cc1 | 26%
47 | NNC(=O)CCc1ccc2ccc3ccccc3c2c1 | 8%
48 | Cn1c2ccccc2c(=O)c2cc(NC(=O)CCCCC(=O)Nc3ccc4c(c3)c(=O)c3ccccc3n4C)ccc21 | -6%
49 | CC(CC(C)(C)[N+](C)(C)C)[N+](C)(C)C (stereo not drawn) | 3%
50 | CC1CCN(CCC(=O)c2ccc(Cl)cc2)CC1 | 32%
51 | CCCCCCCCCCCCCCC(C(=O)[O-])[n+]1ccccc1 (stereo not drawn) | -3%

Row | SMILES | growth inhibition
52 | CNC1C(OC2C(OC3C(O)C(O)C(N=C(N)N)C(O)C3N=C(N)N)OC(C)C2(O)CO)OC(CO)C(O)C1O (stereo not drawn) | 1%
53 | O=C(O)c1ccccc1-c1ccccc1C(=O)Nc1ccc2c(c1)Cc1ccccc1-2 | 6%
54 | O=[N+]([O-])c1cccc2nc3ccccc3c(NCCCN3CCOCC3)c12 | 94% (active)
55 | C=CC(C)(O)CCC1C(=C)C(O)CC2C(C)(C)CCCC12C (stereo not drawn) | 23%
56 | CN1c2ccc(Cl)cc2C(=O)NC1c1ccc([N+](=O)[O-])s1 (stereo not drawn) | 13%
57 | [O-][n+]1c2ccc(O)cc2nc2ccc(Br)cc21 | 8%
58 | O=C1c2ccccc2-c2nc3ccccc3nc21 | -57%
59 | CCCCN1C(=O)N(c2ccc(OCC)cc2)C2N(CCCC)C1C(C)(C)C2(C)C (stereo not drawn) | -2%
60 | COc1cc2c(cc1[N+](=O)[O-])C(=O)C(Br)(Br)CCC2 | 45%
61 | O=C1OC(CCl)CN1/N=C/c1ccc([N+](=O)[O-])o1 (stereo not drawn) | 9%
62 | CN(C)CCOc1ccc2c(c1)C/C(=C/c1ncc([N+](=O)[O-])n1C)C2=O | 52%
63 | CCCCCCCCCCCCCCCCCCN(C)CC(COP(=O)([O-])OCC[N+](C)(C)C)OC (stereo not drawn) | -1%
64 | CC(C)c1ccccc1NC(=O)/C(Cl)=C(\Cl)C(=O)O | 4%
65 | O=[N+]([O-])C(=C(Sc1ccccc1)Sc1ccccc1)C(Cl)=C(Cl)Cl | 24%
66 | C(=C\c1ccccc1)/COc1ccccc1C(N1CCOCC1)n1nc2ccccc2n1 (stereo not drawn) | 22%
67 | O=C1C(Nc2ccccc2)=C(Oc2ccccc2)C(=O)c2ccccc21 | -2%
68 | CCN(CC)CCN1C(=O)c2cccc3cc(OC)cc(c23)C1=O | 40%

— PubChem BioAssay (NCI)
